ATXN viability = reduces viability in counter-screen for ATXN expression inhibitors; S2 cells (HEK-293 line with an ATXN2-luciferase reporter) viability, CellTiter-Fluor protease fluorescence, 24 h; Potency, µM (doses to about 56.7 µM), usual class: cytotoxic; 0.49% of 400,000 active; AID 651635; also: nearly all actives have a fitted effect of over 40% in size
ATXN2 expr inh = ATXN2 expression inhibition; HEK-293 ATXN2-luciferase reporter, luminescence, 24 h; Potency, µM (titrated, usually from 57 µM), hits mostly inhibitors; 0.72% of 360,000 active; AID 1745845; also: nearly all actives have a fitted effect of over 55% in size
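ATXN2-luciferase reporter cells (luciferase flanked by upstream and downstream ATXN2 gene portions) were treated 24 h at 37 °C with compounds at up to 57 uM. SteadyGlo luminescence gave expression; GF-AFC fluorescence gave viability.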
HepG2 tox = kills HepG2 cells in TGF-b inhibitor counter-screen. Potency, µM (series often up to 46.1 µM), hits mostly cytotoxic. HepG2 CAGA-GFP viability, ATP luminescence, 18 h. AID 588856. 0.76% of 410,000 active
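CellTiter-Glo luminescence gave cytotoxicity after 18 hours at 37 degrees C. The cells were HepG2 CAGA-GFP in 1% FBS DMEM, stimulated with 500 pg/mL TGF-beta after compound addition. %Activity was normalised to no-cell wells (complete cell-killing) and DMSO (no toxicity), and curves were fitted and classified.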
TGFb inhibitor = TGF-b pathway inhibition. 1.2% of 410,000 active. HepG2 CAGA-GFP TGF-b/SMAD3 reporter, GFP fluorescence, 18 h; TGF-beta stimulated, 500 pg/mL final. Potency, µM (titrated, usually from 46.1 µM), actives largely listed as inhibitors; also: nearly all actives have a fitted effect of over 65% in size
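Using HEPG2 CAGA-GFP reporter cells at 1000 cells/well, we pinned test compounds, stimulated with recombinant TGF-beta (500 pg/mL final) and measured total well GFP after 18 h.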
TDP1 cell noCPT = qHTS for Inhibitors of human tyrosyl-DNA phosphodiesterase 1 (TDP1): qHTS in cells in absence of CPT. DT40 Tdp1-/- hTDP1 cells, no CPT, ATP luminescence, 48 h. Potency, µM (series often up to 46.2 µM), usual class: inhibitors. 15% of 420,000 active. AID 686978, 2013; also: nearly all actives have a fitted effect of over 55% in size
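Camptothecin absent (DMSO only). Human TDP1-complemented DT40 knockout cells, 400 cells/well, 37 °C for minimum 48 hr; ATP measured via CellTiter-Glo, 30 min dark incubation, luminescence.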
TDP1 cell CPT = DT40-hTDP1 cell growth loss with CPT. chicken DT40 Tdp1-/-;hTDP1 cells + 20 nM CPT, ATP luminescence, 48 h. 12% of 420,000 active. Potency, µM (titrated, usually from 46.2 µM), actives largely listed as inhibitors; also: nearly all actives have a fitted effect of over 55% in size
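Cell growth measured by CellTiter-Glo luminescence after a minimum 48 h, 37 C compound exposure with 20 nM CPT in Tdp1-knockout DT40 cells stably expressing hTDP1, seeded 400/well; qHTS titration format.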
Each line names hits and unclear results; the compound was inactive in the other large screens. This is a sample that favours compounds with a hit; in the whole collection about 17% have one here. Calls follow the shape of the dose curve; as a rule, active = well fitted curve in the direction sought with a large enough effect; inconclusive = small, poorly fitted or top-dose-only effect, or another doubt; inactive = no such curve, though single readings can be large; an effect the other way counts as inactive or inconclusive.

O=C(O)Cn1nnc(-c2cccs2)n1	HepG2 tox 3.16µM
CCC1CC=CC2C1C(=O)N(Cc1ccccc1)C2c1ccoc1 (stereo unspecified)	TGFb inhibitor 10µM (no result: ATXN viability, ATXN2 expr inh, TDP1 cell noCPT, TDP1 cell CPT)
Cc1ccc(NCc2nc3ccccc3n2C)cc1	TDP1 cell noCPT inconclusive, TDP1 cell CPT inconclusive
Cc1ccc(C)c(S(=O)(=O)N2CCCOC2CNC(=O)C(=O)NCCc2ccccc2)c1 (stereo unspecified)	TDP1 cell noCPT 16µM, TDP1 cell CPT inconclusive
COc1cccc(CNc2nc3cc(-c4ccccc4)sc3c(=O)n2C)c1	TGFb inhibitor inconclusive, TDP1 cell noCPT inconclusive, TDP1 cell CPT inconclusive
NC(=O)Cc1nc(-c2ccc([N+](=O)[O-])cc2)cs1	ATXN viability inconclusive, TDP1 cell noCPT inconclusive, TDP1 cell CPT 10.3µM
CC(=O)OC(C)C1C2=C(C(=O)CC1(C)O)C(=O)c1c(ccc(-c3ccc4c(c3O)C(=O)C3=C(C4=O)C(C(C)OC(C)=O)C(C)(O)CC3=O)c1O)C2=O (stereo unspecified)	ATXN viability inconclusive, TGFb inhibitor inconclusive, TDP1 cell noCPT 1.46µM, TDP1 cell CPT 1.16µM
Cc1ccc2nc(N3CCCCCC3)c(CN(CC3CCCO3)C(=O)c3cncs3)cc2c1 (stereo unspecified)	ATXN viability inconclusive (no result: ATXN2 expr inh, HepG2 tox, TGFb inhibitor)
CCOc1ccc(OCC)c(-c2c(=O)n(OCc3ccccc3C(=O)OC)c3ccccc3[n+]2[O-])c1	TDP1 cell noCPT 13µM, TDP1 cell CPT 13µM
O=S(=O)(c1ccc2oc3ccccc3c2c1)N1CCCC1	TDP1 cell noCPT inconclusive
CCCC(NCC(=O)Nc1cc(S(=O)(=O)N2CCOCC2)ccc1OC)c1ccccc1 (stereo unspecified)	TDP1 cell noCPT 14.6µM, TDP1 cell CPT 16.4µM
COc1ccc2c(c1)-c1ccccc1S(=O)(=O)N2C	TDP1 cell noCPT inconclusive, TDP1 cell CPT inconclusive
CC(=O)O[C@H]1[C@H](O)[C@H](Oc2c(O)c(C)c3c4c2[C@@H](C)CC[C@@H]4[C@@H](C)C[C@H]3C=C(C)C)O[C@@H](C)[C@H]1O	ATXN viability inconclusive, ATXN2 expr inh inconclusive, TGFb inhibitor 11µM, TDP1 cell noCPT 18µM, TDP1 cell CPT inconclusive
CCOc1ccccc1NC(=O)C(=O)N/N=C/c1ccc([N+](=O)[O-])cc1	none
CC(C)CC(CO)N1CCN(C(=O)c2ccc(Cl)cc2)CCC1=O (stereo unspecified)	none
O=C(Nc1ccc(C(=O)O)cc1)/C(=C\c1ccc([N+](=O)[O-])cc1)NC(=O)c1ccco1	ATXN viability inconclusive (no result: ATXN2 expr inh)
CNC(=O)C1C(=S)NC(N)=C(C#N)C1c1ccccc1 (stereo unspecified)	TDP1 cell noCPT 6.51µM, TDP1 cell CPT 25.9µM
CCn1c(SCc2nc3scc(-c4ccccc4)c3c(=O)[nH]2)nnc1-c1cccs1	TGFb inhibitor inconclusive, TDP1 cell noCPT 21µM, TDP1 cell CPT 21µM
CC1(C(=O)Nc2nc3ccccc3s2)CC1(Br)Br (stereo unspecified)	none
COc1ccc2c(c1)c(CC(=O)Nc1cccc(F)c1C)c(C)n2C(=O)c1ccc(Cl)cc1	none
CCn1cc2nc(SCc3ccccc3Cl)n(Cc3ccc(OC)cc3)c(=O)c2n1	ATXN viability inconclusive, TDP1 cell noCPT 14.6µM, TDP1 cell CPT 25.9µM
CCOc1nc(N2CCCCC2)nc(-n2cc(-c3ccccc3)nn2)n1	TDP1 cell noCPT 18µM, TDP1 cell CPT 16µM
CCC(=O)c1ccc(OCc2ccccc2)c(OC)c1	TDP1 cell noCPT inconclusive
Cc1cccc(OCc2occc2C(=O)Nc2cccc(-n3cnnn3)c2)c1	none
COc1ccc(NC(=O)CSc2ccc(-c3ccccn3)nn2)cc1OC	ATXN viability inconclusive, TDP1 cell noCPT 16µM, TDP1 cell CPT 23µM
CCc1cccc(NC(=O)Nc2csc3c2CCCC3)c1	TGFb inhibitor inconclusive, TDP1 cell noCPT 23.1µM, TDP1 cell CPT 20.6µM (no result: ATXN viability, ATXN2 expr inh)
CCC1Oc2ccc(C)cc2N(CC(=O)N(Cc2cccnc2)Cc2cccc(F)c2)C1=O (stereo unspecified)	TDP1 cell noCPT inconclusive, TDP1 cell CPT 18.4µM
COc1ccc(NC(=O)COC(=O)Cc2cccs2)cc1Cl	none (no result: ATXN2 expr inh)
COc1cccc(NC(=S)N(CCCN2CCCC2)Cc2cccn2Cc2ccc(Cl)cc2)c1	ATXN viability inconclusive, ATXN2 expr inh inconclusive, TGFb inhibitor inconclusive, TDP1 cell noCPT 18µM, TDP1 cell CPT inconclusive
CN(Cc1ccccc1)Cc1nc2scc(-c3ccccc3)c2c(=O)[nH]1	TDP1 cell noCPT inconclusive, TDP1 cell CPT 13µM
O=c1/c(=C/c2ccc([N+](=O)[O-])cc2)sc2n1CCCN=2	ATXN viability inconclusive, TGFb inhibitor inconclusive, TDP1 cell noCPT 13µM, TDP1 cell CPT 26µM
NS(=O)(=O)c1ccc(CNS(=O)(=O)Cc2ccc(Cl)cc2)cc1	none
COc1ccccc1N(CC(O)Cn1c(C)nc2ccccc21)S(=O)(=O)c1ccccc1 (stereo unspecified)	TDP1 cell noCPT 29µM, TDP1 cell CPT inconclusive
COC(=O)C(C)(C(=O)OC)c1ccc([N+](=O)[O-])cn1	TGFb inhibitor inconclusive
Cc1ccc2c(c1)C(=O)OC(C(=O)Nc1ncc(Cc3ccc(Cl)cc3)s1)C2 (stereo unspecified)	none (no result: TDP1 cell noCPT, TDP1 cell CPT)
CCOc1ccccc1C(=O)N(Cc1ccco1)C1CCS(=O)(=O)C1 (stereo unspecified)	none
COc1ccc(CCN(C)Cc2cccc3ccccc23)cc1OC	TDP1 cell CPT inconclusive
CCc1ccc(NC(=O)CCc2nnc3ccc(N4CCC5(CC4)OCCO5)nn23)cc1	none
CCN(CC(=O)NC(C)(C)C)Cc1nc2c(Br)cc(Br)cc2c(=O)[nH]1	ATXN viability inconclusive, ATXN2 expr inh 18µM, TGFb inhibitor inconclusive, TDP1 cell noCPT inconclusive, TDP1 cell CPT inconclusive
Cc1cc(NC(=O)NC(C)(C(F)(F)F)C(F)(F)F)no1	none
CC(=O)O[C@H]1CC(C)(C)C(=C=C/C(C)=C/C=C/C(C)=C/C=C/C=C(C)/C=C/C=C(\C)C(=O)C[C@@]23O[C@]2(C)C[C@@H](O)CC3(C)C)[C@](C)(O)C1	ATXN viability inconclusive, ATXN2 expr inh inconclusive, TGFb inhibitor inconclusive, TDP1 cell noCPT inconclusive, TDP1 cell CPT 25.9µM
CC12C=CC(=O)C=C1CCC1C2C(=O)CC2(C)C1CCC2(O)C(=O)CO (stereo unspecified)	none
